We go through 7 molecules from PubChem BioAssay (NCI).

The panel holds about 83,000 compounds, 20% with a hit somewhere; the sample as a whole holds those more often.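 Single-concentration screen, 48 h exposure, 96-well plates. Endpoint: percent growth. Below 10 = active.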 Values without a mark were called inactive. Calls of active or inactive are those of the source.

Some test systems named below: HCT-15 colon; HT29 colon; SNB-75 CNS; SNB-19 CNS; U251 CNS; PC-3 prostate; SK-MEL-5 melanoma; UACC-62 melanoma; LOX IMVI melanoma; SK-MEL-28 melanoma; SK-MEL-2 melanoma; EKVX NSCLC; SN12C renal; UO-31 renal; TK-10 renal; ACHN renal; CAKI-1 renal; A498 renal; CCRF-CEM leukemia; MOLT-4 leukemia.
Holding throughout (experiment): NCI-60 one-dose screen, 48 h (100 = growth as untreated, 0 = no growth, -100 = all killed)
Conditions in all cases: 10 µM unless noted

Turning to `COc1ccc(-c2nn(-c3ccc(S(C)(=O)=O)cc3)cc2/C=N/O)cc1`, the growth in the test on HCT-15 colon was 103%; in the test with HT29 colon it was 106%; with SNB-75 CNS it was 127%; with SNB-19 CNS, 105%; with U251 CNS it was 106%; in the test on PC-3 prostate, 102%. Besides, the growth was 98.7% in the test on SK-MEL-5 melanoma; 96.6% in the test with UACC-62 melanoma; 102% in the test with LOX IMVI melanoma; 96.1% with SK-MEL-28 melanoma; 109% with SK-MEL-2 melanoma; 104% in the test on EKVX NSCLC. In addition, the growth was 98.9% with SN12C renal; 97% in the test with UO-31 renal; 124% in the test with TK-10 renal; 95.3% in the test on ACHN renal; 111% with CAKI-1 renal; 116% in the test on A498 renal. The growth with CCRF-CEM leukemia was 99.6%; in the test with MOLT-4 leukemia, 103%.

In the case of `CCCCCc1ccc(S(=O)(=O)Nc2cccc(-c3csc(NC(=O)CN4CCN(CCO)CC4)n3)c2)cc1`, the growth is 51.3% in the test on HCT-15 colon; 35.6% with HT29 colon; 88% with SNB-75 CNS; 82.6% with SNB-19 CNS; 55.4% in the test on U251 CNS; 64.1% in the test on PC-3 prostate. Further, the growth in the test with SK-MEL-5 melanoma was 51.7%; in the test on UACC-62 melanoma it was 90%; in the test on LOX IMVI melanoma it was -45.9% (active); in the test with SK-MEL-28 melanoma it was 79.4%; in the test with SK-MEL-2 melanoma it was 99.7%; in the test with EKVX NSCLC, 81.4%. The growth with SN12C renal was 86.6%; in the test with UO-31 renal, 79.9%; in the test on TK-10 renal, 113%; with ACHN renal, 101%; with CAKI-1 renal, 76.2%; with A498 renal, 81%. Also, the growth with CCRF-CEM leukemia is 53.8%; in the test with MOLT-4 leukemia, 58.8%.

With `CC(C)(C)n1cc(-c2ccnc(NCCCNS(=O)(=O)c3cccc(F)c3)n2)c(-c2ccc(Cl)c(O)c2)n1`, the growth in the test on HCT-15 colon was 89.6%; in the test with HT29 colon it was 94.8%; in the test with SNB-75 CNS it was 110%; with SNB-19 CNS, 103%; with U251 CNS, 106%; in the test on PC-3 prostate, 67.5%. Further, the growth in the test with SK-MEL-5 melanoma is 95.5%; in the test on UACC-62 melanoma, 89.5%; in the test with LOX IMVI melanoma, 96.4%; with SK-MEL-28 melanoma, 95.4%; with SK-MEL-2 melanoma, 98.4%; with EKVX NSCLC it was 80.5%. For the same molecule, the growth in the test on SN12C renal is 90.9%; in the test with UO-31 renal, 101%; in the test with TK-10 renal it was 152%; with ACHN renal, 97%; in the test with CAKI-1 renal it was 95.8%; with A498 renal, 91.4%. Further, the growth in the test with CCRF-CEM leukemia is 71.4%; with MOLT-4 leukemia it was 77.4%.

With `CCOC(=O)C1=NNC(c2ccc(Cl)cc2)C1C(=O)N1C(=S)NC(=O)C1CC(C)C` (stereo not given), the growth in the test with HCT-15 colon is 105%; in the test on HT29 colon, 116%; in the test with SNB-75 CNS, 100%; with SNB-19 CNS it was 98.3%; in the test with U251 CNS it was 105%; with PC-3 prostate, 96.8%. The growth in the test with SK-MEL-5 melanoma is 106%; in the test with UACC-62 melanoma, 94.2%; in the test with LOX IMVI melanoma it was 103%; with SK-MEL-28 melanoma, 103%; with SK-MEL-2 melanoma it was 110%; in the test with EKVX NSCLC it was 84.5%. Moreover, the growth in the test with SN12C renal is 99.4%; with UO-31 renal, 81.4%; in the test on TK-10 renal, 164%; in the test with ACHN renal it was 93.3%; with CAKI-1 renal, 85.2%; in the test on A498 renal it was 95%. In addition, the growth was 100% in the test on CCRF-CEM leukemia and 89.5% with MOLT-4 leukemia.

For the molecule `CNC(=O)c1cc(N2CCc3cc(NC(=O)Nc4ccc(Cl)c(C(F)(F)F)c4)ccc32)ccn1`, the growth in the test on HCT-15 colon is 28%; in the test on HT29 colon, 61.2%; in the test on SNB-75 CNS, 93.3%; with SNB-19 CNS, 61.4%; in the test on U251 CNS, 52.4%; with PC-3 prostate, 29%. Also, the growth was 46.6% with SK-MEL-5 melanoma; 51.8% in the test on UACC-62 melanoma; 64.7% in the test with LOX IMVI melanoma; 66.9% in the test on SK-MEL-28 melanoma; 88.5% with SK-MEL-2 melanoma; 55.1% in the test on EKVX NSCLC. Moreover, the growth in the test with SN12C renal was 65.2%; in the test with UO-31 renal, 68.4%; in the test with TK-10 renal it was 86.6%; in the test with ACHN renal, 38.1%; in the test on CAKI-1 renal it was 53.9%; in the test on A498 renal, 80.3%. Moreover, the growth was 48.4% in the test with CCRF-CEM leukemia and 35.6% with MOLT-4 leukemia.

As for `CNC(=O)c1cc(-c2ccc(NS(=O)(=O)c3ccc(C)cc3)cc2)nc2cccnc12`, the growth in the test with HCT-15 colon is 105%; in the test with HT29 colon, 109%; in the test on SNB-75 CNS it was 104%; in the test with SNB-19 CNS, 99.8%; in the test on U251 CNS, 101%; in the test on PC-3 prostate, 99.7%. Further, the growth was 103% in the test with SK-MEL-5 melanoma; 90.4% in the test with UACC-62 melanoma; 100% in the test on LOX IMVI melanoma; 119% in the test on SK-MEL-28 melanoma; 102% with SK-MEL-2 melanoma; 95.9% with EKVX NSCLC. Also, the growth in the test with SN12C renal is 103%; in the test on UO-31 renal, 81.5%; in the test on TK-10 renal, 118%; with ACHN renal, 104%; in the test on CAKI-1 renal, 94.4%; in the test on A498 renal, 106%. For the same molecule, the growth with CCRF-CEM leukemia is 109%; in the test on MOLT-4 leukemia, 100%.

`N#Cc1c(NC(=O)c2cccc(C(F)(F)F)c2F)sc2c1CCC(=O)C2`: the growth in the test with HCT-15 colon is -49.6% (active); in the test on HT29 colon it was 4.38% (active); in the test on SNB-75 CNS it was -66.3% (active); in the test on SNB-19 CNS, 15.4%; in the test on U251 CNS it was 0.119% (active); in the test with PC-3 prostate, -43.9% (active). For the same molecule, the growth is -91.1% (active) in the test with SK-MEL-5 melanoma; -56.6% (active) with UACC-62 melanoma; -8.55% (active) with LOX IMVI melanoma; -71.8% (active) in the test with SK-MEL-28 melanoma; 5.28% (active) in the test with SK-MEL-2 melanoma; 5.47% (active) in the test with EKVX NSCLC. The growth in the test on SN12C renal was 7.61% (active); in the test on UO-31 renal it was -99.7% (active); in the test with TK-10 renal it was 24.1%; in the test with ACHN renal, -95.5% (active); in the test on CAKI-1 renal, -83.5% (active); with A498 renal it was -8.37% (active). Also, the growth in the test on CCRF-CEM leukemia is 7.8% (active); in the test with MOLT-4 leukemia, -0.731% (active).
